Screening results as filed in PubChem.
The list is not random: actives were taken first. Their share in the collection is about 7.4%.
Rab9 promoter act: qHTS Assay for Rab9 Promoter Activators. Huh7 Rab9 promoter-luciferase reporter, luminescence, 24 h. Potency, µM (series often up to 9.22 µM), usual class: activators. hit rate 2.8% among 320,000; further: nearly all actives have a fitted effect of over 60% in size
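Measured in stably transfected Huh7 cells bearing a Rab9 promoter–luciferase construct: 24 h compound treatment at 37 °C, followed by luminescence detection.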
SMN2 splice up: qHTS Assay for Enhancers of SMN2 Splice Variant Expression. hit rate 2.8% among 210,000. HEK293 SMN2-luciferase splicing reporter, luminescence, 30-36 h. AID 1458, 2008. Potency, µM (top dose mostly 46.1 µM), hits mostly activators; further: nearly all actives have a fitted effect of over 55% in size
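qHTS luciferase splicing reporter: luminescence rises when SMN2 exon 7 is included in transfected HEK293 cells. Compound exposure lasted 30-36 h at 37C, with 4.5 mM final sodium butyrate as control, followed by a ONE-Glo read.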
FLuc counter: qHTS profiling assay for firefly luciferase inhibitor/activator using purifed enzyme and Km concentrations of substrates (counterscreen for miR-21 project); purified FLuc, Km substrates, luminescence inhibition; AID 588342, 2011; hit rate 6.9% among 360,000; Luciferin 4-monooxygenase (Photinus pyralis), P08659; Potency, µM (series often up to 57.5 µM), usual class: inhibitors; further: nearly all actives have a fitted effect of over 55% in size
Target sequence (P08659 whole entry, looked up): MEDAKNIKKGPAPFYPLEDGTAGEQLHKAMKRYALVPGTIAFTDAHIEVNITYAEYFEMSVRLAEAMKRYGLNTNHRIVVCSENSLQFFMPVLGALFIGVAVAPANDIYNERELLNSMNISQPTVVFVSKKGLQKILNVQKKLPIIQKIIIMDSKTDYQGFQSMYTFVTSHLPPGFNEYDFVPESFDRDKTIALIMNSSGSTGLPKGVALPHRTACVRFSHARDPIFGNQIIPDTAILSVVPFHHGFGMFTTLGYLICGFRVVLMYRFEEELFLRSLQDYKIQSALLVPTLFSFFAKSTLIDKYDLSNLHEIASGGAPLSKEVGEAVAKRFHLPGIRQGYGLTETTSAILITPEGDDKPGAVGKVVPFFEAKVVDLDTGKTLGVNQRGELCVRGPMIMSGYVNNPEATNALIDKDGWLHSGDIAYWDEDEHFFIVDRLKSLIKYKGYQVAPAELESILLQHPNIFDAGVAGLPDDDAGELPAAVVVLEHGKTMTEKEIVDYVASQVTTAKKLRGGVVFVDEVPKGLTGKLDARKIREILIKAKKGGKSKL
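Biochemical qHTS of compounds, final roughly 60 µM downward over six points, against 10 nM purified firefly luciferase using Km concentrations of substrates (10 uM D-luciferin, 10 uM ATP) in Tris acetate pH 7.5 buffer; luminescence output.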
NPC1 promoter act: qHTS Assay for NPC1 Promoter Activators. Huh7 NPC1 promoter luciferase reporter, 24 h. Potency, µM (series often up to 9.22 µM), actives largely listed as activators. hit rate 2.4% among 320,000; further: nearly all actives have a fitted effect of over 60% in size
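Cells: Huh7 expressing luciferase under the NPC1 promoter, 1500/well. Seeded 2 h, compound added, incubated 24 h at 37 °C. Luciferase reagent, 10 min ambient, then luminescence.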
ELG1 genotox: qHTS screen for small molecules that induce genotoxicity in human embryonic kidney (HEK293T) cells expressing luciferase-tagged ELG1 | hit rate 1.3% among 330,000 | AID 504466, 2011 | Potency, µM (top dose mostly 46 µM), hits mostly activators | HEK293T ELG1-luciferase reporter, luminescence, 16 h; further: nearly all actives have a fitted effect of over 60% in size
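Screening used a luciferase reporter fused to human ELG1 in HEK293T cells. Luminescence was read on a CCD plate imager after 16 hr exposure and 30 min ONE-Glo incubation.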
A number is an active result; n = inactive; u = inconclusive; x = no result shown; [ ] = another dose, or the depositor's remark. The call rests on the fitted dose curve; in most records, active means well fitted curve in the direction sought with a large enough effect; inconclusive means small, poorly fitted or top-dose-only effect, or another doubt; inactive means no such curve, though single readings can be large; an effect the other way counts as inactive or inconclusive.

SMILES	Rab9 promoter act	SMN2 splice up	FLuc counter	NPC1 promoter act	ELG1 genotox
O/N=C/c1cc(Br)ccc1OCc1cccc(F)c1	n	n	u	n	n
O=C(/C=C/c1cnc2ccccc2n1)NC12CC3CC(CC(C3)C1)C2	3.16µM	10µM	1.69µM	3.55µM	u
CC(OC(=O)CCc1nc2ccccc2c(=O)[nH]1)C(=O)c1ccc(Br)cc1 (stereo not drawn)	n	n	n	n	n
O=C(NCc1ccco1)c1ccc2c(c1)C(=O)c1ccccc1-2	n	n	u	n	15µM
COc1ccc(N2CCN(S(=O)(=O)c3cc4c(cc3C)N(C(C)=O)CCO4)CC2)cc1	n	x	n	n	n
COc1ccc(-c2nsc3c(N4CCCCC4C)ncnc23)cc1 (stereo not drawn)	n	n	0.34µM	n	n
Cc1cccc(C(=O)Nc2cc3nn(-c4ccc(C(C)C)cc4)nc3cc2C)c1	x	n	2.1µM	x	x
O=c1oc2cc(O)ccc2c2ccccc12	n	n	n	n	n
C(#CC1CCCCC1)c1ccc2c(c1)COc1c3ccccc3nn1-2	u	x	4.8µM	u	n
Cc1cc(C(=O)COc2ccccc2C(N)=O)c(C)n1CC1CCCO1 (stereo not drawn)	n	n	u	n	n
CN(C)c1cc(-c2ccc([N+](=O)[O-])cc2)oc(=O)c1Cl	n	x	n	n	n
N/C(=N\OC(=O)CCCc1ccccc1)c1ccccc1	n	x	4.8µM	n	u
CCN1CCN(c2ccc(NC(=O)c3cccc(F)c3)cc2Cl)CC1	3.5µM	x	17µM	u	u
CCCCN(CC)CCNc1ncnc2onc(-c3ccc(Cl)cc3)c12	x	n	n	x	x
Oc1ccccc1-c1cc(-c2ccc(F)cc2)n[nH]1	n	x	3.4µM	u	5.8µM
COc1cc2c(cc1OC)CN(C(=O)/C=C/c1ccccc1[N+](=O)[O-])CC2	n	x	n	n	n
Cc1ccc(NC(=O)N2CCN(Cc3ccc4c(c3)OCO4)CC2)cc1	n	n	n	n	n
Nc1ccccc1C(=O)Nc1cccc2ccccc12	2.8µM	x	19µM	3.2µM	u
Cc1snc(SCC(=O)c2ccc([N+](=O)[O-])cc2)c1C#N	u	u	u	u	n
CCOc1ccccc1NC(=O)c1ccc(NC(=O)c2ccco2)cc1	n	n	n	n	n
N#C/C(=C\Nc1ccc2c(c1)OCCO2)c1nc(-c2ccccc2)cs1	n	n	n	n	u
CC(=O)c1c(C)[nH]c(C(=O)OCC(=O)Nc2nnc(-c3ccccc3)o2)c1C	n	x	21.3µM	n	n
CCOc1ccc(OCC)c(NC(=O)CCc2nc3cccnc3n2Cc2cccs2)c1	x	n	n	x	x
COc1ccc(C(=O)OCC(=O)NC2CC2)cc1[N+](=O)[O-]	n	5.6µM	n	n	n
COc1ccc2c(c1)-c1nc(/N=C/c3cccc(OC)c3O)sc1CC2	n	n[1.84 µM]	u	n	n
SMILES	Rab9 promoter act	SMN2 splice up	FLuc counter	NPC1 promoter act	ELG1 genotox
O=C(CN1C(=O)c2ccccc2S1(=O)=O)c1ccc(F)c(F)c1	u	x	10.7µM	u	n
COc1cccc(-c2nc(CCl)cs2)c1	n	n	26.9µM	n	n
Cc1c(C(=O)N(C)c2ccccc2)sc2nc(-c3ccc(F)cc3)cn12	x	x	17µM	x	x
O=C(COC(=O)COc1ccccc1F)Nc1ccc(Cl)cn1	n	x	n	n	n
COc1cc(NC(=O)CSc2nc(-c3ccc(C(C)C)cc3)no2)cc(OC)c1	x	x	2.69µM	x	x
Cc1ccc(C)n1-c1ccc(NC(=O)c2ccccc2)cc1	u	11µM	8.5µM	n	u
Cc1ccc(C(=O)CC2(O)C(=O)N(Cc3ccccc3)c3ccccc32)o1 (stereo not drawn)	n	11µM	n	n	n
O=C(/C=C/c1ccco1)Nc1ccc(C(=O)N2CCOCC2)cc1	n	n	u	n	n
CCOC(=O)c1sc2nc3n(c(=O)c2c1C)CCCCC3	u	n	15.1µM	u	u
CC(C)Nc1ncnc2c1cnn2-c1ccc(Cl)cc1	0.32µM	1.3µM	0.54µM	0.28µM	0.37µM
O=C1c2cccc3c(N4CCCCC4)ccc(c23)C(=O)N1CCO	u	n	15µM	u	u
C/C(=N\NC(=O)c1ccccc1O)c1ccc(Br)s1	u	1.6µM	3.8µM	u	n
Nc1c(C(=O)c2ccccc2)sc2nsc(SCCN3CCOCC3)c12	u	x	21.3µM	u	n
O=C(N/N=C/c1cccnc1)c1ccco1	n	x	n	n	n
N/C(Cc1ccc(Cl)c(Cl)c1)=N\OC(=O)c1cccs1	n	n	n	n	n
COc1ccc2oc(C(=O)OCC(=O)N(C)c3c(N)n(Cc4ccccc4)c(=O)[nH]c3=O)c(C)c2c1	n	x	n	n	n
COC(=O)[C@H](COC(C)(C)C)NC(=O)O[C@@H]1C(=O)c2cc(Br)ccc2O[C@H]1c1cccc(OC)c1	x	n	x	x	x
O=C(COc1cccc(Cl)c1Cl)Nc1ccc2c(c1)CCC2	n	n	n	n	n
CCCCCCCCCCCCC/C=C/[C@@H](O)[C@H](COP(=O)([O-])OCC[N+](C)(C)C)NC(=O)CCCCCCCCCCCCCCCCC	x	n	x	x	x
CSc1ccc(/C=N/NC(=O)c2sccc2C)cc1	0.63µM	2.5µM	0.43µM	0.56µM	1.8µM
Cc1sc2ncn(CC(=O)N3CCN(c4ccccc4)CC3)c(=O)c2c1S(=O)(=O)N1CCN(c2ncccn2)CC1	x	n	n	x	x
COc1cc(/C=C2\SC(=S)N(NC(=O)c3ccc(O)c(OC)c3)C2=O)ccc1O	n	x	1.3µM	n	n
CC(C)=CC(=O)OCC(=O)Nc1cc([N+](=O)[O-])ccc1F	n	n	n	n	n
Cc1ccc(Nc2nc(N)nc(CSc3nccn3C)n2)c(C)c1	u	n	u	u	15µM
c1ccc(NC2=Nc3ccccc3CS2)cc1	3.16µM	11.2µM	2.69µM	1.78µM	u
SMILES	Rab9 promoter act	SMN2 splice up	FLuc counter	NPC1 promoter act	ELG1 genotox
Cc1cc(C(=O)CSc2ccccc2)cc(C)c1O	n	x	19µM	u	u
CCN(CC(=O)Nc1ccc2c(c1)OCCO2)C(=O)COc1cc(C)ccc1Cl	n	x	n	n	n
Nc1nc(/C(=C/CC(=O)O)C(=O)NC2C(=O)N3C(C(=O)O)=CCSC23)cs1 (stereo not drawn)	x	n	x	x	x
CCCCc1nc2cc(C(=O)N3CCC[C@H]3CO)ccc2o1	n	x	n	n	u
Cn1c(=NC(=O)CCl)sc2ccccc21	n	n	n	n	u
O=C(Nc1oc2ccccc2c(=O)c1-c1ccc(Br)cc1)c1ccco1	n	x	n	n	n
Cc1ccc(-c2cc(C(=O)N/N=C/c3ccc([N+](=O)[O-])o3)c3ccccc3n2)o1	u	x	0.3µM	u	n
O=C(O)C[C@H](Nc1ccccc1)C(=O)O	x	n[9.22 µM]	x	x	x
Cn1c(CNc2ccccc2)nc2ccccc21	3.2µM	18µM	19µM	4µM	u
O=C(O)CCCn1cc(NC(=O)c2sc3ccccc3c2Cl)cn1	n	x	26.9µM	n	n
